Screening results as filed in PubChem BioAssay.
In the library only some 18% were active in any assay of this set; here they are far more common.
TDP1 block: blocks human tyrosyl-DNA phosphodiesterase 1 | Q9NUW8 | recombinant TDP1, AlphaScreen DNA substrate cleavage | Potency, µM (top dose mostly 130 µM), most hits filed as inhibitors | 350,000 tested, 0.28% active | AID 485290; further: nearly all actives have a fitted effect of over 40% in size
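Tdp1 1 nM final; 15 min RT w/ cpd; substrate 15 nM, 5 min; beads 10 ug/ml, 10 min; AlphaScreen read. Neg ctrl: no enzyme.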
TDP1 cell noCPT: qHTS for Inhibitors of human tyrosyl-DNA phosphodiesterase 1 (TDP1): qHTS in cells in absence of CPT. 420,000 tested, 15% active. DT40 Tdp1-/- hTDP1 cells, no CPT, ATP luminescence, 48 h. Potency, µM (series often up to 46.2 µM), most hits filed as inhibitors; further: nearly all actives have a fitted effect of over 55% in size
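No-CPT arm: Tdp1-/-;hTDP1 DT40 cells (400/well) plus compounds, incubated ≥48 hr at 37 °C. Readout CellTiter-Glo luminescence.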
VDR inh: blocks the human vitamin D receptor; Potency, µM, most hits filed as inhibitors; 400,000 tested, 0.93% active; VDR-SRC2-3 peptide fluorescence polarization, 2 h
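Fluorescence polarization assay of small-molecule disruption of VDR binding to coregulator peptide SRC2-3. Compounds and controls pin-transferred, then read after 2 h incubation at ambient room temperature.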
GCN5L2 inh: inhibitors of human GCN5L2 histone acetyltransferase; Q92830; GCN5L2 HAT assay, ThioGlo1 CoA-SH fluorescence; Potency, µM (top dose mostly 58.9 µM), actives largely listed as inhibitors; 390,000 tested, 0.21% active; AID 504327
Target sequence (Q92830 whole entry, looked up): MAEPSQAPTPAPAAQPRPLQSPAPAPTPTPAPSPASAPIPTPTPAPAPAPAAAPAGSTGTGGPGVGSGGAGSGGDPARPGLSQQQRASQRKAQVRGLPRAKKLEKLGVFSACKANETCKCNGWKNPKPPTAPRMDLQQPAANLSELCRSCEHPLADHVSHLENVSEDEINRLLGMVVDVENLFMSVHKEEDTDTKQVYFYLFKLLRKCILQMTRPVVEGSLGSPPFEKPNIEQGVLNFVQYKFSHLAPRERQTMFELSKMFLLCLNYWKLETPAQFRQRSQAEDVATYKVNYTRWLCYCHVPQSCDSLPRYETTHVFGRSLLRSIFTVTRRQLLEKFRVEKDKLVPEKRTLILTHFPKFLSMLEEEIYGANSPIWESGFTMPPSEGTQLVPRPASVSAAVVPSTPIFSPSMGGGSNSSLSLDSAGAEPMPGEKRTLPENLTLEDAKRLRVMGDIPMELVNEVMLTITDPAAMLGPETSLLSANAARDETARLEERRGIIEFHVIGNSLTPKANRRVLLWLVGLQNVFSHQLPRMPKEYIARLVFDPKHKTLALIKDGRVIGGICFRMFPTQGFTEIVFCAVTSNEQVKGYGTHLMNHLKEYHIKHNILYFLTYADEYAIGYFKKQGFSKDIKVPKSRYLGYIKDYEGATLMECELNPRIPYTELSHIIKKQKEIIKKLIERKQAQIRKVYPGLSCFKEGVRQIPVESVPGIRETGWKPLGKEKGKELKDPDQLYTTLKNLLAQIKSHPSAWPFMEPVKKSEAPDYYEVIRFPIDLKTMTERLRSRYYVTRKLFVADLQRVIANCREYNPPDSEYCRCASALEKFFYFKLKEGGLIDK
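Titration-based screen in which CoA formation is detected via maleimide probe ThioGlo1 (50uM) turning fluorescent on thiol reaction; substrates H3(1-25) 75uM and acetyl-CoA 70uM, GCN5L2 20nM, 20 min incubation at room temperature.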
DT40 TDP1 CPT: DT40-hTDP1 cell growth loss with CPT; chicken DT40 Tdp1-/-;hTDP1 cells + 20 nM CPT, ATP luminescence, 48 h; Potency, µM (titrated, usually from 46.2 µM), most hits filed as inhibitors; 420,000 tested, 12% active; further: nearly all actives have a fitted effect of over 55% in size
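Cell growth measured by CellTiter-Glo luminescence after a minimum 48 h, 37 C compound exposure with 20 nM CPT in Tdp1-knockout DT40 cells stably expressing hTDP1, seeded 400/well; qHTS titration format.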
PLK1 PBD block: inhibitors of human PLK1 polo-box domain binding | Potency, µM, most hits filed as inhibitors | P53350 | 360,000 tested, 2.8% active | Plk1 PBD binding of FITC phosphopeptide, fluorescence polarization; further: series mostly up to about 57 µM; nearly all actives have a fitted effect of over 65% in size
Hits are given with their value; i = inactive; ? = inconclusive; nt = not tested or not shown; [ ] = dose if it differs, or a comment. The call rests on the fitted dose curve; in most records, active means well fitted curve in the direction sought with a large enough effect; inconclusive means small, poorly fitted or top-dose-only effect, or another doubt; inactive means no such curve, though single readings can be large; an effect the other way counts as inactive or inconclusive.

SMILES | TDP1 block | TDP1 cell noCPT | VDR inh | GCN5L2 inh | DT40 TDP1 CPT | PLK1 PBD block
CC(=O)Oc1ccc(N(C(C)=O)S(=O)(=O)c2cccs2)c2ccccc12 | i | ? | i | i | 11.6µM | i
CC1=C(c2ccc(C)cc2)S(=O)(=O)N(Cc2ccc(C(=O)NCc3ccccc3)cc2)C1=O | i | ? | i | i | ? | nt
COc1ccc(-n2c(=O)c3ccccc3n(CC(=O)NCCc3ccc(OC)c(OC)c3)c2=O)cc1 | i | i | i | i | i | nt
Cc1ccc(C(=O)c2sc(Nc3ccccc3)c(C#N)c2N)cc1 | i | ? | i | i | ? | i
O=C(N/N=C/c1ccc(O)c(O)c1)c1ccc(CSc2cccc3cccnc23)cc1 | i | 8.2µM | i | i | ? | i
CCOC(=O)c1c(NC(C)=O)c2c3c(sc2n1Cc1nc(-c2cccc(C)c2)oc1C)CCCC3 | i | ? | i | i | 3.7µM | nt
CN(C)c1cc[n+](CC(=O)Nc2ccc(Cl)cc2)cc1 | nt | 3.3µM | i | i | 6.5µM | i
CCN1CCN(c2nc3c(S(=O)(=O)c4ccc(Br)cc4)nnn3c3ccsc23)CC1 | i | ? | i | i | i | nt
CC(C)(C)c1ccc(-c2n[nH]c(=S)n2Cc2ccccc2)cc1 | nt | 12µM | i | i | ? | i
O=C(NCc1cccnc1)c1cc(C2CCCCN2C(=O)c2ccc(Cl)cc2)on1 (centres undefined) | nt | i | nt | nt | i | i
O=C(CCOc1ccccc1)N(Cc1cccnc1)c1nc2c(F)cc(F)cc2s1 | i | 25.9µM | i | i | 18.4µM | nt
CCOC(CNC(=O)CN1C(=O)COc2ccc(S(=O)(=O)N3CCCC3)cc21)OCC | i | i | i | i | i | i
CN(C)CCn1c(SCc2ccccc2C#N)nc2c(sc3ccccc32)c1=O | nt | ? | i | i | i | i
N#C/C(=C\c1cccnc1)C(=O)Nc1ccccc1 | i | ? | ? | i | i | i
C=C1C=C(C(F)F)n2ncc(C(=O)NCCc3ccc(Cl)cc3)c2N1 | nt | ? | nt | nt | 13µM | nt
Cc1ccc(-c2nnc(Nc3ccc(O)cc3)c3ccccc23)cc1S(=O)(=O)N1CCCCC1 | i[12.3 µM] | 18.4µM | i | i | 7.31µM | nt
Fc1ccc(-c2nc3c4ccccc4ccn3c2Cc2ccccc2C(F)(F)F)cc1 | nt | ? | nt | nt | ? | i
COC1=Nc2ccccc2/C=C\c2ccccc21 | nt | i | nt | nt | i | i
O=C(CSC1CS(=O)(=O)c2cc([N+](=O)[O-])ccc21)NNC(=O)c1ccc(Cl)cc1 (centres undefined) | nt | 2.3µM | i | i | 5.2µM | i
CC(C)C[C@@H](CC(=O)N[C@@H](CCCN)CC(=O)N[C@@H]1CCCC[C@H]1C(=O)N[C@H](CC(=O)N[C@@H](CCC(=O)O)CC(=O)O)Cc1c[nH]c2ccccc12)NC(=O)[C@@H]1CNCC[C@H]1N | i | nt | i | nt | nt | nt
O=C(O)/C(=C\c1cn(-c2ccccc2)nc1-c1ccc(Cl)cc1)NC(=O)c1ccccc1 | nt | i | i | i | i | i
O=C(Nc1ccc(CN2CCOCC2)cc1)c1ccc(-c2cc(Cl)ccc2Cl)o1 | i | 23.1µM | i | i | ? | i
COc1ccc(-c2nc(N)ncc2-c2ccccc2OC)c(O)c1 | nt | i | i | i | ? | i
S=c1[nH]nc(C2CCCCC2)n1/N=C/C(Cl)=C\c1ccccc1 | i | ? | i | i | i | i
O=C(N/N=C/c1cc([N+](=O)[O-])ccc1O)NC12CC3CC(CC(C3)C1)C2 | i | ? | i | i | ? | i
SMILES | TDP1 block | TDP1 cell noCPT | VDR inh | GCN5L2 inh | DT40 TDP1 CPT | PLK1 PBD block
Cn1cnc([N+](=O)[O-])c1S(=O)(=O)Nc1ccccc1 | nt | 15µM | i | nt | 16µM | i
CCCCc1nnc(SCc2cc(=O)c3cc(F)ccc3[nH]2)n1C | i | ? | i | i | ? | nt
O=C(NCc1cccs1)c1ccc2sc([C@@H]3O[C@H](CO)[C@H](O)[C@H](O)[C@H]3O)nc2c1 | nt | i | nt | nt | i | i
Cc1onc(-c2ccccc2Cl)c1C(=O)N/N=C(\N)COc1ccc(Cl)cc1 | i | 13µM | i | ? | 23µM | i
O=C(CNC(=O)c1ccco1)OCC(=O)c1cccc2ccccc12 | i | ? | i | nt | 16.4µM | i
O=[N+]([O-])c1c(NCCO)cc(N2CCCCCC2)c2nonc12 | nt | i | i | i | i | i
CCOC(=O)N1CCN(C(=O)C2CCC(=O)N(Cc3cccc(C(F)(F)F)c3)C2)CC1 (centres undefined) | i | i | i | i | i | i
CC(C)S(=O)(=O)c1csc(NC(=O)Nc2ccc(Cl)cc2)c1 | i | 11.6µM | i | i | 7.31µM | i
O=C(Nc1cc(Cl)ccc1-n1cncn1)c1ccc(Br)o1 | i | i | i | i | i | i
CCOc1ccc(C(=O)Nc2ccc3nc(Nc4cccc(C(F)(F)F)c4)cc(C)c3c2)cc1OCC | i | 5.2µM | i | i | 18µM | nt
CC1CCC2(CC1)NC(=O)N(CC(=O)N1CCN(S(=O)(=O)c3ccccc3)CC1)C2=O (centres undefined) | i | i | i | i | i | i
COC(=O)c1cc2occc2n1CC(=O)Nc1ccc(C(C)C)cc1 | i | i | i | i | ? | nt
CCOC(=O)c1nn(-c2ccc(C)cc2)c(=O)c2c(N)scc12 | i | i | 12.6µM | i | i | i
CCCCNC(=O)C1(C)CCCCN1C(=O)c1ccc2sccc2c1 (centres undefined) | nt | 16µM | nt | nt | ? | i
O=C(O)CNC(=O)c1ccc(CO)o1 | i | nt | nt | nt | nt | nt
CC(=O)c1ccc(N2CCN(C(=O)c3nn(Cc4ccccc4)c(=O)c4ccccc34)CC2)cc1 | i | 18.4µM | i | i | ? | i
CN1C(=O)C2(C(C#N)=C(N)N(c3cc(Cl)cc(Cl)c3)C3=C2C(=O)CC(C)(C)C3)c2ccccc21 (centres undefined) | i | ? | i | nt | 21µM | i
COCCn1c(=S)[nH]c2cc(C(=O)N3CCN(Cc4ccccc4)CC3)ccc2c1=O | nt | ? | i | nt | i | nt
COc1ccc2c(c1)CC/C(=C/c1ccccn1)C2=O | nt | ? | ? | i | ? | i
COc1ccc(Nc2nc3ccc(C)cc3n3cnnc23)cc1Cl | nt | nt | nt | i | nt | nt
CCN(C(=O)c1cc2c(=O)[nH]c3ccc(C)cc3c2s1)c1ccccc1F | nt | ? | i | i | 13µM | i
